# Screening results from PubChem BioAssay.
# PAFAH1B2 FP inh = PAFAH1B2 (human) inhibition; AID 492953; recombinant PAFAH1B2, FP-rhodamine activity probe, fluorescence polarization; P68402; inhibition, % at 3.39 µM; 1.2% of 340,000 active;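 active means inhibition above the mean of all tested compounds plus 3 SD, cut at about 24% in these data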
# pPAFAH inh = pPAFAH (human) enzyme inhibition. inhibition, % at 3.39 µM. 1.5% of 330,000 active. recombinant pPAFAH, FP-rhodamine probe fluorescence polarization. Q13093;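 active means inhibition above the mean inhibition across the screen plus 3 SD, cut at about 25% in these data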;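 further: inhibitors block binding of the rhodamine activity-based probe so polarization drops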
# PAFAH2 FP inh = PAFAH2 (human) inhibition | inhibition, % at 3.39 µM | 0.99% of 340,000 active | Q99487 | recombinant PAFAH2, FP-rhodamine activity probe, fluorescence polarization | AID 492956;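 active means inhibition above the mean over all tested compounds plus 3 SD, cut at about 30% in these data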;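 further: inhibitors block probe labeling of enzyme so polarization drops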
# PP1 inh = blocks human PP1-alpha phosphatase, a PP5 counter-screen. inhibition, % at 6.7 µM. P62136. AID 2235. 0.9% of 320,000 active. purified PP1alpha, OMFP fluorescence;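 active means inhibition above the mean inhibition of all tested compounds plus 3 SD, computed separately for each screening campaign, cut at about 15% in these data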
# PP5 inh = blocks human protein phosphatase 5 activity | P53041 | purified PP5c, OMFP substrate fluorescence | inhibition, % at 6.7 µM | 0.18% of 320,000 active;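 active means inhibition above the campaign's mean inhibition across all tested compounds plus 3 SD, cut at about 9.5% in these data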
# Target sequence (P53041 whole entry, looked up): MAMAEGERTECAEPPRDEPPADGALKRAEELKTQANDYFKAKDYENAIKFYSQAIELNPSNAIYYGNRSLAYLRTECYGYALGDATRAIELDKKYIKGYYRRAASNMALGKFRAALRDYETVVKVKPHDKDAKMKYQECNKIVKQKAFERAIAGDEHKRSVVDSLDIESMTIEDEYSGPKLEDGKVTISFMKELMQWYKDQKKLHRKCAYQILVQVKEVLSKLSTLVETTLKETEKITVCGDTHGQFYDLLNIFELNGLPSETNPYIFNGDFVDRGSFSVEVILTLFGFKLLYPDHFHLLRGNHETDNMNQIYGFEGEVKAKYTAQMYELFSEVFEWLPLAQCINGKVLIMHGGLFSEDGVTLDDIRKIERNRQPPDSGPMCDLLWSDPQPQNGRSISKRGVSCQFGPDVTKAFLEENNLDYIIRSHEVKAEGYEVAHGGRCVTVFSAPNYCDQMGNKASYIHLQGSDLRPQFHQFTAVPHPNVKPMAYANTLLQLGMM
# PAFAH1B3 FP inh = inhibitors of human PAFAH1B3; Q15102; recombinant PAFAH1B3, FP-rhodamine probe, fluorescence polarization; inhibition, % at 3.39 µM; 0.28% of 340,000 active;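 active means inhibition above the screen-wide average of all tested compounds plus 3 SD, cut at about 25% in these data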
# PP1 confirm = confirmation of human PP1 phosphatase inhibitors; purified PP1alpha, OMFP substrate fluorescence; inhibition, % at 6.7 µM; 52% of 1,900 active; shares compounds with PP1 inh; AID 2358;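 active means mean PP1 inhibition above a set limit taken from the earlier primary screen, cut at about 15% in these data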
# PP5 inh counter = PP5 phosphatase inhibition, counter-screen for PP1 inhibitors. shares compounds with PP1 inh. purified PP5c, OMFP fluorescence. inhibition, % at 6.7 µM. 4% of 1,900 active. AID 2360;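 active means mean PP5 inhibition over triplicate wells above about 9.5% taken from the earlier PP1 screen, limit read from the data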
# A number is an active result; 0 = inactive; - = no result shown. Most compounds without a hit are left out; they make up all but 3.4% or so of the library.
SMILES,PAFAH1B2 FP inh,pPAFAH inh,PAFAH2 FP inh,PP1 inh,PP5 inh,PAFAH1B3 FP inh,PP1 confirm,PP5 inh counter
N#Cc1c(NC(=O)COC(=O)C2CC3C=CC2C3)oc(-c2ccccc2)c1-c1ccccc1 (stereo not drawn),0,0,0,19,0,0,0,0
O=C(C1CC(Cl)CN1S(=O)(=O)c1ccc(Cl)cc1)N1CCOCC1 (stereo not drawn),0,0,0,0,0,0,-,-
COC(=O)c1ccc(NC(=O)c2ccc3c(c2)NC(=O)C2CCCN32)cc1 (stereo not drawn),-,0,-,34.4,0,-,27.3,0
O=C1N[C@@H](Cc2ccccc2)C(=O)N2[C@H]1C[C@]1([C@]34C[C@H]5C(=O)N[C@@H](Cc6ccccc6)C(=O)N5[C@H]3N(S(=O)(=O)c3ccccc3)c3ccccc34)c3ccccc3N(S(=O)(=O)c3ccccc3)[C@H]21,0,0,0,30,0,0,23,0
CCOC(=O)C1=C(c2ccccc2)NC(N)=NC1c1ccc(OCc2ccc(C(=O)OC)cc2)cc1 (stereo not drawn),0,0,0,44,0,0,31,0
CC1=C(C(=O)OC2CCCCC2)C(c2ccc(O)cc2)NC(=O)N1 (stereo not drawn),0,0,0,0,0,0,-,-
CN(C)S(=O)(=O)c1cccc(-c2cn3cc(Cl)ccc3n2)c1,0,0,0,0,0,0,-,-
C=CCOC(=O)C1=C(C)NC(SCC(=O)Nc2nccs2)=C(C#N)C1c1ccc(Cl)cc1 (stereo not drawn),0,0,0,23,0,0,0,0
O=S(=O)(NCc1ccc2c(c1)OCO2)c1c(F)cc(F)cc1Br,0,0,0,0,0,0,-,-
Cc1[nH]c2c(C)cccc2c1CC(=O)O,0,0,0,0,0,0,-,-
Cc1ccc2[nH]c(=O)c(CN(C)C(=O)c3ccccn3)cc2c1,0,0,0,0,0,0,-,-
Nc1nc(-c2ccc(Cl)cc2)c(S(=O)(=O)c2ccccc2)s1,0,0,0,0,0,0,-,-
CC(=O)N1CCN(c2ccc(NCc3ccc(C)s3)cc2)CC1,0,0,0,0,0,0,-,-
CCCC(=O)NC(c1ccc(Cl)cc1)c1ccc2cccnc2c1O (stereo not drawn),0,0,0,23,0,0,20,0
Cc1cc(N2C(=O)C(O)=C(C(=O)c3cccs3)C2c2cccc(O)c2)no1 (stereo not drawn),0,0,0,0,0,0,-,-
COc1ccc(-c2oc(NC(=O)CCl)c(C#N)c2-c2ccc(OC)cc2)cc1,0,0,0,0,0,0,-,-
O=S(=O)(Nc1ncccn1)c1ccc(Cl)cc1,0,0,0,0,0,0,-,-
CCOC(=O)/C=C(\C)Sc1cc(=O)oc2ccccc12,0,0,0,0,0,0,-,-
C#CCOCCOCCOCCNc1nc(N2CCN(C(=O)[C@H](Cc3cc4ccccc4[nH]3)n3cc([C@@H](N)CC(C)C)nn3)CC2)nc(N2CCN(C(=O)[C@H](Cc3cc4ccccc4[nH]3)n3cc([C@@H](N)CC(C)C)nn3)CC2)n1,0,0,0,43,0,0,0,0
COc1ccc(/C=C2\C(=N)N3N=C(CC(=O)N4CCOCC4)SC3=NC2=O)cc1,0,0,0,0,0,0,-,-
COCCn1c(=S)[nH]c2sc3c(c2c1=O)CCC(C)C3 (stereo not drawn),0,0,0,0,0,0,-,-
Cc1cccc(N2CC(C(=O)Nc3nnc(SCC(=O)Nc4cc(C)on4)s3)CC2=O)c1 (stereo not drawn),0,0,0,27,0,0,27,0
O=C(O)CCC(=O)Nc1ccc(Br)cc1C(=O)c1ccccc1,0,0,0,0,0,0,-,-
CCCCc1cc(=O)oc2cc(OC(C)C(=O)NCC3CCC(C(=O)O)CC3)c(Cl)cc12 (stereo not drawn),0,0,0,54,0,0,0,0
Nc1nc(SCC(=O)Nc2cc(S(=O)(=O)N3CCOCC3)ccc2Cl)n[nH]1,0,0,0,0,0,0,-,-
SMILES,PAFAH1B2 FP inh,pPAFAH inh,PAFAH2 FP inh,PP1 inh,PP5 inh,PAFAH1B3 FP inh,PP1 confirm,PP5 inh counter
CC(C)(C)c1cc(NCCCn2ccnc2)n2ncc(-c3ccccc3)c2n1,-,0,-,21,0,-,0,0
Cc1cc(C)c2sc(N(CCCN(C)C)C(=O)c3ccc(S(=O)(=O)N4CCc5ccccc5C4)cc3)nc2c1,0,0,0,0,0,0,-,-
O=C(COC(=O)c1ccc(F)cc1Cl)NCc1ccco1,0,-,0,-,-,0,-,-
COc1cccc(/C=N/Nc2ncnc(Cl)c2N)c1O,0,0,0,26,0,0,32,0
COC(=O)c1ccc(CNC(=O)c2ccc(COc3ccccc3)cc2)cc1,0,0,0,26,0,0,24,0
C=C1C(O)C[C@@H](C(C)C)N(CC(C)C)S1(=O)=O (stereo partly drawn),0,-,0,-,-,0,-,-
CC(=O)C1=C(O)C=C(c2ccco2)CC1c1ccco1 (stereo not drawn),0,0,0,0,0,0,-,-
COc1ccc(-c2ccc3c(N)c(C(=O)c4cccc(OC)c4)sc3n2)cc1,0,34,0,30,0,0,26,0
COc1ccc(N2CCN(C3CCCN(S(=O)(=O)c4ccc(C)cc4C)C3)CC2)cc1 (stereo not drawn),0,0,0,0,0,0,-,-
COc1cc(S(=O)(=O)Nc2ccncc2)ccc1F,0,0,0,0,0,0,-,-
CC(=O)c1cc(C(=O)Nc2ccccc2C(=O)O)oc1C,0,0,0,0,0,0,-,-
CCCCCCOc1ccc(/C(C)=N/NC2=NCCN2)cc1,0,0,0,20.5,0,0,0,0
N#Cc1c(-c2ccccc2)nc(SCC(=O)N2c3ccccc3Sc3ccccc32)[nH]c1=O,24.5,0,0,20.7,0,0,17.4,0
CCOc1ccccc1NC(=O)Cn1c(=O)sc2ccccc21,0,0,0,0,0,0,-,-
CC(=O)OCCCN1c2ccccc2Nc2nnc(-c3ccccc3)cc21,0,0,0,29,0,0,28,0
N#C/C(=C(/O)c1ccc(Cl)c([N+](=O)[O-])c1)c1nc2ccccc2[nH]1,0,0,0,19.9,0,0,0,0
COc1ccccc1-c1cc(N)n(S(=O)(=O)c2cccc3nsnc23)n1,0,0,0,0,0,0,-,-
COc1c(N2CCN(C(=S)NC3CC4CCC3C4)C(C)C2)c(F)cc2c(=O)c(C(=O)O)cn(C3CC3)c12 (stereo not drawn),0,0,0,21.4,0,0,38.0,0
O=[N+]([O-])c1cc(Cl)ccc1N1CCCC1,0,0,0,0,0,0,-,-
O=C(COC(=O)Cc1ccc(Cl)cc1)Nc1cc(S(=O)(=O)N2CCOCC2)ccc1N1CCCC1,0,0,0,0,0,0,-,-
COC(=O)c1ccc(C2/C(=C(\O)c3ccc(OC)c(C)c3)C(=O)C(=O)N2c2cc(C)on2)cc1 (stereo not drawn),0,0,0,19.2,0,0,15.9,0
COc1ccccc1OCCCOc1ccc(/C=C2\SC(=O)NC2=O)cc1OC,0,0,0,0,0,0,-,-
O=C(O)CC1NC(=S)N(c2ccccc2)C1=O (stereo not drawn),0,0,0,0,0,0,-,-
